KCNQ2 inh = blocks the rat KCNQ2 potassium channel | B-score at 10 µM | AID 2156 | O88943 | CHO-K1 KCNQ2, FluxOR thallium flux, 20 min; stronger effect = lower value | 310,000 tested, 1.1% active;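 active = fluorescence ratio B-score at most minus 3 library SDs, with starting brightness B-score within 2 library SDs, cut at about -5.5 in these data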
Target sequence (O88943 whole entry, looked up): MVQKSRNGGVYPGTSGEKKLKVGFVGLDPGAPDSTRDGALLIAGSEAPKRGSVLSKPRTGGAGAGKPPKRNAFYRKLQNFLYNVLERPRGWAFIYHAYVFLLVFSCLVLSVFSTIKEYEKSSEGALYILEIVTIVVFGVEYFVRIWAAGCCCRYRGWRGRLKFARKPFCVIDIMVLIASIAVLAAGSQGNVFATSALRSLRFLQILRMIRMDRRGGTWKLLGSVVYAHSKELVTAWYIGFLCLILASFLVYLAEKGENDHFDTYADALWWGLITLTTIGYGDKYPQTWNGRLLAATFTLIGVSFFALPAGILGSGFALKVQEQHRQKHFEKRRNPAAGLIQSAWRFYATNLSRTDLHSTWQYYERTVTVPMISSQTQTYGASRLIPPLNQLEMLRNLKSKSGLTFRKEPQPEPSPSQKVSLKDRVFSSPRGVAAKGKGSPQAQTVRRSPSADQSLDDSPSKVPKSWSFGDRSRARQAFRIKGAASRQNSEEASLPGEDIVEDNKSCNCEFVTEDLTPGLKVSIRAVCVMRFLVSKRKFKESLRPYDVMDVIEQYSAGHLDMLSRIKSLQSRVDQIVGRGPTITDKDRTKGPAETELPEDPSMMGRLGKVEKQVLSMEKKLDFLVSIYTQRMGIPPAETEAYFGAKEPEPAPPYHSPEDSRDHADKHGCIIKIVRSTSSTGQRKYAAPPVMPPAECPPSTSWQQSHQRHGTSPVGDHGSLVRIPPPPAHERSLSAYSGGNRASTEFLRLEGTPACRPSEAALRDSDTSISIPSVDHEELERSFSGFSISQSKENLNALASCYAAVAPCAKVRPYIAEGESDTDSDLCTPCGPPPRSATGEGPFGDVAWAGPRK
KCNQ2 enhance = enhances the rat KCNQ2 potassium channel. O88943. CHO-K1 KCNQ2, FluxOR thallium flux fluorescence; stronger effect = higher value. B-score at 10 µM. 310,000 tested, 0.54% active;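 active = fluorescence ratio B-score at least 3 SD of library B-scores, with initial fluorescence B-score within 3 of them, cut at about 5.3 in these data; same plate scores as AID 2156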;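 also: B-score of peak minus minimum over baseline fluorescence ratio after K+ and Tl+ stimulus; positive B-score means potentiation of KCNQ2 with more thallium influx and brighter signal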
Kir21 confirm = confirmation of mouse Kir2.1 potassium channel inhibitors | shares compounds with KCNQ2 enhance | Kir2.1-expressing cells, FluxOR thallium flux fluorescence; stronger effect = lower value | Tl flux remaining, % of negative control (stronger effect = lower value), % at 10 µM | 2,300 tested, 41% active;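 active = Primary-screen hit whose thallium flux fell at least 3 control SD below untreated wells in both duplicates, with normal baseline fluorescence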;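 also: 0% = blank wells without stimulus and 100% = stimulated no-compound controls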
HEK293 Tl flux = counter-screen for Kir2.1 inhibitors: effect in parental HEK293 cells | shares compounds with KCNQ2 enhance | FluxOR thallium flux fluorescence; 0% = unstimulated blank wells | FluxOR signal as % of negative control (100 = no effect), % at 10 µM | 2,300 tested, 19% active | AID 2105;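 active = dye signal at least 3 control SD above or below untreated wells in both duplicates, raw fluorescence within 3, either direction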;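 also: percent is based on the flux ratio of peak minus minimum fluorescence over baseline F0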
CHO-K1 Tl ctr = alters thallium flux in parental CHO-K1 cells, KCNQ2 counter-screen; shares compounds with KCNQ2 enhance; FluxOR thallium flux fluorescence; zero = vehicle mean+3SD, 100% = vehicle-minus-blank window; activity increase over 3SD of controls, % at 10 µM; 1,200 tested, 43% active; AID 2282;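 active = signal rise of at least 3 SD above the untreated control mean, in both duplicate wells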;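 also: counter screen of KCNQ2 potentiator hits so any rise reflects channel-independent effects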
KCNQ1 pot spec = tests whether KCNQ2 potentiators also act on human KCNQ1; shares compounds with KCNQ2 enhance; CHO KCNQ1 stable, FluxOR thallium flux fluorescence; beyond 3SD, as % of vehicle-control signal; activation over 3SD threshold, % at 10 µM; 1,200 tested, 28% active; AID 2283;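 active = fluorescence ratio rise of at least 3 SD of vehicle wells above their mean, in both replicate wells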;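 also: 0% = vehicle mean plus 3 SD and 100% = vehicle minus unstimulated blank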
KCNQ2 pot conf = confirmation of rat KCNQ2 potassium channel potentiators. shares compounds with KCNQ2 enhance. CHO-KCNQ2 cells, FluxOR thallium flux fluorescence. potentiation, less the hit threshold, % at 10 µM. 1,200 tested, 68% active;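 active = fluorescence ratio rising 3 SD or more over the vehicle control mean in both replicates, plus primary screen hit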;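 also: peak minus minimum thallium fluorescence divided by baseline after K/Tl stimulus; 0% = vehicle mean plus 3 SD and 100% = vehicle minus unstimulated blank difference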
Kir21 spec = selectivity of KCNQ2 potentiators: effect on mouse Kir2.1 | HEK293 Kir2.1, FluxOR thallium flux fluorescence | 1,200 tested, 2% active | shares compounds with KCNQ2 enhance | activity over 3SD threshold, % at 10 µM;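 active = fluorescence ratio rise of at least 3 SD above the vehicle-control mean, seen in both replicates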;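 also: 0% = vehicle mean plus 3 SD and 100% = vehicle minus no-stimulus blank window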
KCNQ2 W236L pot = rat KCNQ2 W236L mutant potentiation by KCNQ2 potentiators. 940 tested, 10% active. shares compounds with KCNQ2 enhance. current increase over 3SD of negative controls (%), stronger effect = higher value, % at 25 µM. CHO KCNQ2-W236L, automated patch clamp current;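 active = current increase at least 3 SD of the untreated controls above them in both duplicate recordings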
Active calls of the source: *; i = inactive; / = not tested or not shown. An excerpt weighted towards active compounds, which were near 1.6% of everything screened.

SMILES	KCNQ2 inh	KCNQ2 enhance	Kir21 confirm	HEK293 Tl flux	others
Cc1ccccc1C1=NC(C(F)(F)F)(C(F)(F)F)c2c(n(C)c(=O)n(C)c2=O)N1	i	1.91	/	/
CCOC(=O)COc1c(OC)cc(Cl)cc1C1Nc2ccccc2C(=O)N1c1ccc(F)cc1 (centres undefined)	i	/	/	/
CC1=CC(C)(C)n2c(O)c(N=N)c3c(C)ccc1c32	i	5.29*	i	i	CHO-K1 Tl ctr=54.5*;KCNQ1 pot spec=-9.3;KCNQ2 pot conf=-14.7;Kir21 spec=-21.1
O=C(CCN1C(=O)C2CCCCC2C1=O)NNC(=O)c1cccc(Cl)c1 (centres undefined)	i	0.27	/	/
Cc1ccc(NC(=O)CCn2c(=O)[nH]c3ccsc3c2=O)cc1	i	/	/	/
CCc1ccc(C2C(C#N)=C(N)C(C#N)(C#N)C3=CCC(C(C)(C)C)CC32)cc1 (centres undefined)	i	0.99	i	i
CN(Cc1ccccc1)CC(O)COc1ccc(CNCc2ccc(Cl)s2)cc1 (centres undefined)	i	/	23.5%*	i
S=c1[nH]nc(C2CCCCC2)n1/N=C/c1cccs1	i	0.09	/	/
CCC1(C)Cc2c(sc3nc(SC)[nH]c(=S)c23)CO1 (centres undefined)	i	15.5*	i	456.5%*	CHO-K1 Tl ctr=-15.9;KCNQ1 pot spec=32.0*;KCNQ2 pot conf=81.9*;Kir21 spec=0.1*;KCNQ2 W236L pot=i
O=C(Nc1nnc(C2=COCCO2)o1)c1cccc(F)c1	i	2.52	/	/
Cc1cc(C)nc(OC(C(=O)O)C(OCCc2ccccc2)(c2ccccc2)c2ccccc2)n1 (centres undefined)	i	/	/	/
c1ccc(CNc2ncnc3ccccc23)cc1	i	1.06	/	/
O=C(/C=C/c1ccc([N+](=O)[O-])cc1)NCCSc1ccccc1	i	1.26	/	/
COC(=O)c1c(NC(=O)c2ccccc2N(C)S(=O)(=O)c2ccccc2)sc2c1CCCC2	i	/	/	/
Cc1cc(Cl)c(S(=O)(=O)N2CCN(c3ccc(F)cc3)CC2)cc1OCC(N)=O	i	0.29	/	/
O=C(Nc1cc(C(F)(F)F)ccc1N1CCCC1)C1=COCCO1	i	/	/	/
CN1CCN(C2Cc3cc(F)ccc3Sc3ccc(Cl)cc32)CC1 (centres undefined)	i	/	/	/
Cc1ccc2nc(N3CCN(CCO)CC3)nc(-c3ccccc3)c2c1	i	/	47.5%*	i
CCN(/C=N/c1sc2c(c1C#N)CCCCC2)CC	i	/	/	/
CCn1c(CCNC(=O)c2ccc(OC)cc2)nnc1SCc1ccc(Cl)c(Cl)c1	i	/	67.0%*	i
CCn1nc(C(=O)OCC(=O)NC(C)C)c2ccccc2c1=O	i	/	/	/
Cc1c(Cl)cccc1NC(=S)NCCc1ccc(F)cc1	i	/	/	/
Cc1ccc(C(=O)NC(=S)N(C)C2CCCCC2)cc1	i	5.73*	i	212.0%*	CHO-K1 Tl ctr=-36.9;KCNQ1 pot spec=18.3*;KCNQ2 pot conf=31.1*;Kir21 spec=-19.8;KCNQ2 W236L pot=i
Cc1ccccc1OCc1nnc(SCC(=O)N2CCc3ccccc32)n1C	i	2.02	/	/
Cc1ccc(C)c(NC(=S)NNC(=O)c2csc3c2CCC(C)C3)c1 (centres undefined)	i	6.62*	i	171.0%*	CHO-K1 Tl ctr=-19.0;KCNQ1 pot spec=-32.6;KCNQ2 pot conf=-4.5;Kir21 spec=-39.9;KCNQ2 W236L pot=i
SMILES	KCNQ2 inh	KCNQ2 enhance	Kir21 confirm	HEK293 Tl flux	others
COc1ccc(OC)c(NC(=O)Nc2c(O)ccc3ccccc23)c1	i	7.77*	/	/	CHO-K1 Tl ctr=-21.3;KCNQ1 pot spec=-39.8;KCNQ2 pot conf=-11.4;Kir21 spec=-71.8
Cc1ccc(CN2CCN(c3ccccn3)CC2)s1	i	0.99	/	/
Cc1ccc(NC(=O)C(Cc2ccccc2)n2cccc2)cc1 (centres undefined)	i	/	/	/
CC(C)(C)c1cc(C(=O)NNC(=O)c2ccc(Cl)cc2)no1	i	9.13*	i	266.0%*	CHO-K1 Tl ctr=1.4*;KCNQ1 pot spec=88.3*;KCNQ2 pot conf=5.3*;Kir21 spec=-41.9;KCNQ2 W236L pot=i
CSCCC(NC(=O)c1ccc(Cl)cc1)C(=O)OCC(=O)N1CCCC1=O (centres undefined)	i	8.85*	i	i	CHO-K1 Tl ctr=-7.8;KCNQ1 pot spec=-6.5;KCNQ2 pot conf=17.9*;Kir21 spec=-34.5;KCNQ2 W236L pot=25.6%*
CC[n+]1c(/C=C/Nc2ccccc2)sc2ccccc21	i	0.92	/	/
O=C(NCCOc1ccccc1)c1ccccc1NC(=O)C1CCCO1 (centres undefined)	i	1.16	/	/
COC(=O)C(Cc1ccc(O)cc1)NC(=O)CCC(=O)Nc1ccc(S(N)(=O)=O)cc1 (centres undefined)	i	0.26	/	/
Cn1cc(/C=C(\NC(=O)c2ccccc2)C(=O)N2CCOCC2)c2ccccc21	i	/	/	/
Cc1ccc2[nH]c(=O)c(C(c3nnnn3C3CCCC3)N3CCCc4ccccc43)cc2c1 (centres undefined)	i	0.06	/	/
Cc1occc1-c1nnc(SCC(=O)N(C)c2ccccc2)n1C	i	1.39	/	/
CC(=O)N(CCC(Cc1ccccc1)c1ccco1)Cc1ccco1 (centres undefined)	-6.04*	-6.04	37.5%*	i
COc1ccc(C2CC(=O)c3cnc(NC(=O)c4cc(OC)cc(OC)c4)nc3C2)cc1 (centres undefined)	i	0.43	/	/
O=[N+]([O-])c1ccc(Sc2nccn2Cc2ccccc2)c([N+](=O)[O-])c1	i	/	51.5%*	i
CCn1c(SCCOc2ccc(Cl)cc2)nnc1-c1cccs1	i	/	69.0%*	i
COC(=O)c1cccc(CSc2nnc(-c3ccco3)n2-c2ccccc2)c1	i	/	58.0%*	68.0%*
COc1cccc(OCCOc2ccc(/C=C3/SC(=S)NC3=O)cc2)c1	i	7.41*	i	i	CHO-K1 Tl ctr=-1.4;KCNQ1 pot spec=-12.3;KCNQ2 pot conf=-5.5;Kir21 spec=-13.9
CCc1nc2ccccc2c(C(=O)Nc2cccc(C)c2)c1C	i	/	/	/
COc1ccc(/C=C2/SC(=O)NC2=O)cc1	i	/	/	/
CN(C)CCCOC(=O)c1sc2ccccc2c1Cl	i	/	29.0%*	i
NC(=O)SCC(=O)Nc1cccc(Cl)c1	i	7.69*	i	i	CHO-K1 Tl ctr=16.3*;KCNQ1 pot spec=-5.6;KCNQ2 pot conf=12.4*;Kir21 spec=-43.8;KCNQ2 W236L pot=i
CC(=O)n1cc(C(C[N+](=O)[O-])SCCN)c2ccccc21 (centres undefined)	-7.34*	-7.34	50.0%*	76.0%*
O=C(c1ccc(CS(=O)Cc2ccc(Cl)cc2)o1)N1CCN(c2cccc(Cl)c2)CC1 (centres undefined)	i	/	/	/
CN(c1ccc(Cl)cc1)c1cc(=O)n(C)c2ccccc12	i	/	i	i
